# In PubChem BioAssay (EPA / NIEHS):
# Results filed as inconclusive are left out. Calls of active or inactive are those of the source. Rule for the calls: active = hit-call score of the fitted dose curve at least 0.9, where 1 is the maximum; inconclusive = response in the unintended direction; inactive = score below 0.9.
# How the values were obtained:
# [1] = STM_H9_NormalizedViability: Cytotoxicity Assessment at 120 hours in the Stemina devTOX quickPredict H9 human embryonic stem cell (hESC)-based Assay (AID 2283784)
# Method in brief: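 Pluripotent H9 hESCs were exposed, with chemical and media replaced every 24 h. Viability was read by CellTiter-Fluor fluorescence, background-corrected and normalized to the 0.1% DMSO neutral control per plate. Loss of signal was fitted.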
# AR (gene 367) = AR (gene 367) (UniProt P10275); assay: ACEA_AR_antagonist_80hr: ACEA Biosciences xCELLigence Real-Time Cell Analysis on Androgen Receptor Antagonism for Proliferation (AID 2283787);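 note: 22Rv1 human prostate cancer cells with growth followed by electrical impedance; hits lower the impedance growth signal relative to DMSO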
# Method in brief: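 Growth-kinetic antagonist readout in 22Rv1 cells, taken 80 h after continuous compound exposure. Activity fitted as signal loss relative to DMSO negative control.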
# [2] = ATG_M_19_XSP1: Attagene TRANS-FACTORIAL Multi-Species (XSP1) HepG2 Assay for M19 Transcription Factor (Internal Marker) (AID 2283798)
# Method in brief: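 HepG2 cells transiently transfected with multiplexed GAL4-UAS reporter units, dosed 24 h with 3 nM 6-alpha-fluorotestosterone present for partial AR stimulation. Reporter mRNA measured by RT-PCR with capillary electrophoresis; gain-of-signal fitted relative to DMSO.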
# [3] = ATG_M_32_XSP1: Attagene TRANS-FACTORIAL Multi-Species (XSP1) HepG2 Assay for M32 Transcription Factor (Internal Marker) (AID 2283799)
# Method in brief: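 HepG2 cells transiently transfected with multi-species TRANS reporter units, dosed 24 h with 3 nM 6-alpha-fluorotestosterone present. Internal-marker reporter mRNA quantified by RT-PCR and capillary electrophoresis; positive-direction fit versus DMSO.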
# [4] = test system: zebrafish Peroxisome Proliferator-activated Receptor gamma (PPARg), gene 557037; assay: ATG_zfPPARg_XSP1: Attagene TRANS-FACTORIAL Multi-Species (XSP1) HepG2 Assay for zebrafish Peroxisome Proliferator-activated Receptor gamma (PPARg) (AID 2283801)
# Method in brief: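 HepG2 cells transiently transfected with GAL4-UAS reporter units including a zebrafish PPARg–GAL4 chimera, dosed 24 h with 3 nM 6-alpha-fluorotestosterone present. Reporter mRNA quantified by RT-PCR, FAM labelling, HpaI digestion and capillary electrophoresis; induction versus DMSO.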
# [5] = target: mouse Peroxisome Proliferator-activated Receptor gamma (PPARg), Pparg (gene 19016) (UniProt P37238); assay: ATG_mPPARg_XSP1: Attagene TRANS-FACTORIAL Multi-Species (XSP1) HepG2 Assay for mouse Peroxisome Proliferator-activated Receptor gamma (PPARg) (AID 2283802)
# Method in brief: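 HepG2 cells transiently transfected with GAL4-UAS reporter units driven by mouse PPARg–GAL4 chimera; 3 nM 6-alpha-fluorotestosterone present. After 24 h dosing, reporter mRNA quantified by RT-PCR, fluorescent labelling and capillary electrophoresis; gain of signal versus DMSO.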
# [6] = target: Nuclear receptor subfamily 1 group I member 2 (Mus musculus) (UniProt O54915); assay: ATG_mPXR_XSP1: Attagene TRANS-FACTORIAL Multi-Species (XSP1) HepG2 Assay for mouse Pregnane X Receptor (PXR) (AID 2283803)
# Method in brief: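 Transiently transfected HepG2 cells expressing a receptor-Gal4 chimera drive a GAL4-UAS reporter; 3 nM 6-alpha-fluorotestosterone included. Reporter mRNA read 24 h post-dose by RT-PCR and capillary electrophoresis; gain of signal relative to DMSO.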
# [7] = target: zebrafish Thyroid Hormone Receptor alpha (TRa), thraa (gene 30670) (UniProt Q98867); assay: ATG_zfTRa_XSP1: Attagene TRANS-FACTORIAL Multi-Species (XSP1) HepG2 Assay for zebrafish Thyroid Hormone Receptor alpha (TRa) (AID 2283807)
# Method in brief: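 HepG2 cells transiently transfected with GAL4-UAS reporter units including a zebrafish TRa–Gal4 chimera, dosed 24 h with 3 nM 6-alpha-fluorotestosterone present. Reporter mRNA quantified by RT-PCR and capillary electrophoresis; gain versus DMSO.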
# [8] = target: zebrafish Thyroid Hormone Receptor beta (TRb), thrb (gene 30607) (UniProt Q9PVE4); assay: ATG_zfTRb_XSP1: Attagene TRANS-FACTORIAL Multi-Species (XSP1) HepG2 Assay for zebrafish Thyroid Hormone Receptor beta (TRb) (AID 2283809)
# Method in brief: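 HepG2 cells transiently transfected with multiplexed GAL4-UAS reporter units expressing chimeric zebrafish TRb–Gal4. Dosed 24 h with 3 nM 6-alpha-fluorotestosterone present; reporter mRNA measured by RT-PCR, HpaI digestion and capillary electrophoresis; gain of signal versus DMSO.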
# [9] = target: Estrogen receptor beta (Homo sapiens) (UniProt Q92731); assay: ATG_hERb_XSP1: Attagene TRANS-FACTORIAL Multi-Species (XSP1) HepG2 Assay for human Estrogen Receptor (ESR2) (AID 2283788)
# Method in brief: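 Measured endpoint is transcriptional gain of signal from a GAL4-UAS reporter controlled by chimeric ERβ in HepG2 liver cells. Exposure lasts 24 h alongside 3 nM 6-alpha-fluorotestosterone, with DMSO as negative control.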
# [10] = target: frog Thyroid hormone Receptor alpha (TRa), thra-a (gene 397942) (UniProt P15204); assay: ATG_frTRa_XSP1: Attagene TRANS-FACTORIAL Multi-Species (XSP1) HepG2 Assay for frog Thyroid hormone Receptor alpha (TRa) (AID 2283804)
# Method in brief: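 HepG2 cells transiently transfected with frog TRa-GAL4 chimeric reporter units, dosed 24 hr with 3 nM 6-alpha-fluorotestosterone present; reporter mRNA quantified by RT-PCR, fluorescent labelling and capillary electrophoresis, gain of signal versus DMSO.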
# [11] = test system: turtle Thyroid Hormone Receptor, alpha (TRa), gene 101949057; assay: ATG_trTRa_XSP1: Attagene TRANS-FACTORIAL Multi-Species (XSP1) HepG2 Assay for turtle Thyroid Hormone Receptor, alpha (TRa) (AID 2283806)
# Method in brief: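 HepG2 cells transiently transfected with GAL4-UAS reporter units and chimeric receptor-Gal4 constructs, with 3 nM 6-alpha-fluorotestosterone present. Reporter mRNA was quantified 24 h after dosing by RT-PCR, 6-FAM labelling and capillary electrophoresis; gain of signal versus DMSO.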
# Chain of AR (gene 367) (P10275 whole entry, looked up): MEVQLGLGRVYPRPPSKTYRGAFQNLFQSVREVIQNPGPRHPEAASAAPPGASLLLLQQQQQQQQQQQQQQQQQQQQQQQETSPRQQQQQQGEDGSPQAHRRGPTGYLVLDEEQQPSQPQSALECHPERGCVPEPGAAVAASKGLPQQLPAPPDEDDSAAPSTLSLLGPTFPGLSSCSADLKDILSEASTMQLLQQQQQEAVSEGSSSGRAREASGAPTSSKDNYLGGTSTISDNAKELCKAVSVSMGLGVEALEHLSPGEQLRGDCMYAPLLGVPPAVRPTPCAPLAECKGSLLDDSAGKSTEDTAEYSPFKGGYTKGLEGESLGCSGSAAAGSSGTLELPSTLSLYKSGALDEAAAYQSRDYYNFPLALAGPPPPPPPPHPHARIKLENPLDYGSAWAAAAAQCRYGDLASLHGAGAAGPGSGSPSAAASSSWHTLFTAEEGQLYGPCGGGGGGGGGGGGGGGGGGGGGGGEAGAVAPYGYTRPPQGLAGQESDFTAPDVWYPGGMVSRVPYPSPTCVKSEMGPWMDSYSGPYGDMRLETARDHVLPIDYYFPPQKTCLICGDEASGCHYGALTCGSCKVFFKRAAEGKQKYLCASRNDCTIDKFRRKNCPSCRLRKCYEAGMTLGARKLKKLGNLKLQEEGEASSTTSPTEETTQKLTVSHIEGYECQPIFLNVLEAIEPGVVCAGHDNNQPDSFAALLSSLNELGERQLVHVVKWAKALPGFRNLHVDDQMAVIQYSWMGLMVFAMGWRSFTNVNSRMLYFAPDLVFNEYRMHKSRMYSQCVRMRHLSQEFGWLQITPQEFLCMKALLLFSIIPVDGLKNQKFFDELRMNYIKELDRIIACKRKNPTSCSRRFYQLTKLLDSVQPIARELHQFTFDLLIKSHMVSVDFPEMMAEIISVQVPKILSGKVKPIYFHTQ
# Chain of Nuclear receptor subfamily 1 group I member 2 (Mus musculus) (O54915 whole entry, looked up, the tested form may be a part): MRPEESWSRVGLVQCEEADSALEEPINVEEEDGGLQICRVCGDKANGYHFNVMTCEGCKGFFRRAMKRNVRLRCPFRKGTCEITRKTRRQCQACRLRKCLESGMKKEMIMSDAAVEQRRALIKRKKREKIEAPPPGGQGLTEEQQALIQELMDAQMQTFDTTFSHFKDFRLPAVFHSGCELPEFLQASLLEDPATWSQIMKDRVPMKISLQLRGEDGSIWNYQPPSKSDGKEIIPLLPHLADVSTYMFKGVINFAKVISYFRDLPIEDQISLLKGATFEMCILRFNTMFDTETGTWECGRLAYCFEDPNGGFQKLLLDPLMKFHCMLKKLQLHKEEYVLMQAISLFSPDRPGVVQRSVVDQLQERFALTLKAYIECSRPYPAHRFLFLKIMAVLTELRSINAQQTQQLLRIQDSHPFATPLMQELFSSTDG
# Chain of zebrafish Thyroid Hormone Receptor beta (TRb), thrb (gene 30607) (Q9PVE4 whole entry, looked up, the tested form may be a part): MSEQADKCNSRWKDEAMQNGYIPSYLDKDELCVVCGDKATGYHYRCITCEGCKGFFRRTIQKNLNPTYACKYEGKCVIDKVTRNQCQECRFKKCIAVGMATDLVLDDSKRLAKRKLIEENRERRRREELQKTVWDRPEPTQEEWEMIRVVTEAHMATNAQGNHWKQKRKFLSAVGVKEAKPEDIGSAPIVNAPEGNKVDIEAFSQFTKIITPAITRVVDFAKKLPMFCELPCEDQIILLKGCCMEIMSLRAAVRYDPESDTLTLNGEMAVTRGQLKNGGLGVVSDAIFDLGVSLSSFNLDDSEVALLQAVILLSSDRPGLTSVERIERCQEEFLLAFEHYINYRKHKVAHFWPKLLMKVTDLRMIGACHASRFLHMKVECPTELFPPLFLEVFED
# Chain of mouse Peroxisome Proliferator-activated Receptor gamma (PPARg), Pparg (gene 19016) (P37238 whole entry, looked up, the tested form may be a part): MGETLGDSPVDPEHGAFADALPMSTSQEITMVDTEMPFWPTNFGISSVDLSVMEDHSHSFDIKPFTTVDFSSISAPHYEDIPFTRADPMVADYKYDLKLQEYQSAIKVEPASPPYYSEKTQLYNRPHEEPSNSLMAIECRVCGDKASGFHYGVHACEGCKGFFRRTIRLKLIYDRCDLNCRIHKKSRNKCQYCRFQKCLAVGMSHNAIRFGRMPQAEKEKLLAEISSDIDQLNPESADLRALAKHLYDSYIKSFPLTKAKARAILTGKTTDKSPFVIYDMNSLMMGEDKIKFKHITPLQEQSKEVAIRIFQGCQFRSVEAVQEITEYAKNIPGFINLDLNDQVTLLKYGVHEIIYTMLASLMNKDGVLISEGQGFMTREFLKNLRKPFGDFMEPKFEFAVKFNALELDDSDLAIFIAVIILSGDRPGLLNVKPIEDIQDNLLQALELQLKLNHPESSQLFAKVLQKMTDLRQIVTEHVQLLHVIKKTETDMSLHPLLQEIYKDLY
# Chain of frog Thyroid hormone Receptor alpha (TRa), thra-a (gene 397942) (P15204 whole entry, looked up, the tested form may be a part): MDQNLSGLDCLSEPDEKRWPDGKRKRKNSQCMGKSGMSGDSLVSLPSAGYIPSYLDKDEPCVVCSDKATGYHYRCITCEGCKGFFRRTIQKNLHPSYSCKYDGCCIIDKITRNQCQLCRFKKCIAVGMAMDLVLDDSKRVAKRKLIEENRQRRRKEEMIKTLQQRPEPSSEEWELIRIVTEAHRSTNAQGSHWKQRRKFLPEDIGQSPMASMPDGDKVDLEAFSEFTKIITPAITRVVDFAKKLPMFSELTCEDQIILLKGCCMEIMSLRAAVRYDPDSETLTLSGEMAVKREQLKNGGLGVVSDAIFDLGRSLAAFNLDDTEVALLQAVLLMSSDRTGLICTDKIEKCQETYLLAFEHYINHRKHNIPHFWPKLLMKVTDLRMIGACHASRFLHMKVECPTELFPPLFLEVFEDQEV
# Chain of Estrogen receptor beta (Homo sapiens) (Q92731 whole entry, looked up, the tested form may be a part): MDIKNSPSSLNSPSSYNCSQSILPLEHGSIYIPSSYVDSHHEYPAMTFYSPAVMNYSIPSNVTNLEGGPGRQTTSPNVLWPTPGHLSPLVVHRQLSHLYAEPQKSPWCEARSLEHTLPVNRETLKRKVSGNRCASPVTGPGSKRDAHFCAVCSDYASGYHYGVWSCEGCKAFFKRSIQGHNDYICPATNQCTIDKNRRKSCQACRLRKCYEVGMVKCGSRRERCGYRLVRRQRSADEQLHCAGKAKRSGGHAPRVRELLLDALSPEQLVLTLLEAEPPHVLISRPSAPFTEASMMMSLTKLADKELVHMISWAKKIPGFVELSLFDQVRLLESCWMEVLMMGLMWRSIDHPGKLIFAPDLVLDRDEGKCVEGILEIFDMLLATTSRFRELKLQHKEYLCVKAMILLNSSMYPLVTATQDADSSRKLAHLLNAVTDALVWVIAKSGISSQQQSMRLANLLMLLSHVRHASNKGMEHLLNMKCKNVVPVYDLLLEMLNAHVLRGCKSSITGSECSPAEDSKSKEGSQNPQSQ
# Chain of zebrafish Thyroid Hormone Receptor alpha (TRa), thraa (gene 30670) (Q98867 whole entry, looked up, the tested form may be a part): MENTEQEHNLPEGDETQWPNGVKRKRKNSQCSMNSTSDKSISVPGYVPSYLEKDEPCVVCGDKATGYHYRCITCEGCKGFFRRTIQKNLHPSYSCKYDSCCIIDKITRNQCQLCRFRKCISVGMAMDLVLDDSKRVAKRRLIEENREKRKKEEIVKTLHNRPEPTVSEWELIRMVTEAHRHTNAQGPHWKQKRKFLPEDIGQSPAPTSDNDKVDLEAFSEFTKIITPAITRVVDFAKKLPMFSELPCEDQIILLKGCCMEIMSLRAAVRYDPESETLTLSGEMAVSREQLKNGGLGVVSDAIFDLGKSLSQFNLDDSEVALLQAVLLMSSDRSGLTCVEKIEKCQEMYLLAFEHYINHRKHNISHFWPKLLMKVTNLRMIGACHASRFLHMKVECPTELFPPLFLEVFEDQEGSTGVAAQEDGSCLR
compound,measurement,setting,value
Cc1cccc(N)c1N,AC50,[1],75.7 µM (active)
Oc1ccc2ccc3cccc4ccc1c2c34,outcome,[1],inactive
Cc1ccc(N)c(N)c1,AC50,[1],26.9 µM (active)
CC(C)COC(=O)c1ccccc1C(=O)OCC(C)C,outcome,[1],inactive
O=C(Nc1ccccc1)c1ccccc1I,outcome,AR (gene 367),inactive
CC(C)(OOC(C)(C)c1ccccc1)c1ccccc1,AC50,AR (gene 367),26.6 µM (active)
O=[N+]([O-])C(Br)(CO)CO,AC50,AR (gene 367),30.6 µM (active)
CC(C)(O)c1cnn2c(-c3ccc(F)c(-c4c(F)cccc4C#N)c3)cnc2n1,AC50,AR (gene 367),57.9 µM (active)
Clc1ccc(Cl)c(Cl)c1,outcome,[1],inactive
O=C1CCCO1,outcome,[1],inactive
same,outcome,AR (gene 367),inactive
OCCCBr,outcome,[1],inactive
CCN(CC)N=O,outcome,[1],inactive
Nc1ccc(Oc2ccc(N)cc2)cc1,AC50,[1],75.5 µM (active)
CN(C)C(=O)Nc1ccc(Cl)cc1,outcome,[1],inactive
CCCCCCCCCCCCCN1CC(C)OC(C)C1 (stereo not drawn),outcome,[1],inactive
Nc1ccc([N+](=O)[O-])cc1,AC50,AR (gene 367),22 µM (active)
CC(C)N(Cc1ccccc1)C(=O)C(C)(C)C,outcome,AR (gene 367),inactive
CC(C)(C)C(O)(CCc1ccc(Cl)cc1)Cn1cncn1 (stereo not drawn),AC50,[1],78.7 µM (active)
CCCCOC(=O)c1ccccc1C(=O)OCc1ccccc1,AC50,[1],34 µM (active)
same,outcome,[2],inactive
same,outcome,[3],inactive
same,outcome,[4],inactive
same,AC50,[5],9.86 µM (active)
same,AC50,[6],3.81 µM (active)
same,outcome,[7],inactive
same,outcome,[8],inactive
CO[C@@H]1[C@H](OC(=O)NC(=O)CCl)CC[C@]2(CO2)[C@H]1[C@@]1(C)O[C@@H]1CC=C(C)C,AC50,[1],0.0978 µM (active)
same,AC50,AR (gene 367),12.6 µM (active)
Clc1ccc(C(c2ccc(Cl)cc2)C(Cl)(Cl)Cl)cc1,outcome,[1],inactive
same,outcome,[9],inactive
same,outcome,[2],inactive
same,outcome,[3],inactive
same,AC50,[4],100 µM (active)
same,AC50,[5],67.5 µM (active)
same,AC50,[6],2.67 µM (active)
same,outcome,[10],inactive
same,outcome,[11],inactive
same,outcome,[8],inactive
COC(=O)Nc1nc2ccccc2[nH]1,outcome,[1],inactive
same,AC50,AR (gene 367),19.6 µM (active)
CCCCCCCCn1sccc1=O,AC50,[1],47.7 µM (active)
CCNS(=O)(=O)C(F)(F)C(F)(F)C(F)(F)C(F)(F)C(F)(F)C(F)(F)C(F)(F)C(F)(F)F,outcome,AR (gene 367),inactive
